In PubChem BioAssay (Tox21):
Active and inactive are the calls of the source. Calls come from the whole dose curve; as a rule, active = well fitted curve in the direction sought with a large enough effect in the repeat runs; inconclusive = weak or mixed curves; inactive = flat fitted curve, though single readings scatter.

Assay: qHTS assay to test for compound auto fluorescence at 460 nm (blue) in HEK293 cells (AID 720678)
Settings: blue autofluorescence 405/460 nm; series mostly up to 91.3 µM; fluorescence, % of triamterene: at the top concentration
Description: National Center for Advancing Translational Sciences [NCATS]
NIH Chemical Genomics Center [NCGC]
U.S. Environmental Protection Agency [EPA]
National Institutes of Environmental Health Sciences [NIEHS]
National Toxicology Program [NTP]
U.S. Food and Drug Administration [FDA]
Compound auto fluorescence often interferes with screening of the compound library against various biological targets and signaling pathways. Some of these compounds may have fluorophoric properties. Such properties may interfere with the assay outputs resulting in false positives and/or negatives. To decrease such complications and ensure the compound activities are relevant in terms of biological response, the Tox21 10K compound library was screened for auto fluorescence.
From the fluorophores used as reporter signals in our screening assays, the auto fluorescence equivalencies of compounds against three fluorophores have been evaluated: Triamterene, Fluorescein and Rose Bengal sodium for blue, green and red fluorescence, respectively. The fluorescence intensities were measured using Excitation/Emission wavelengths at 405/460nm, 485/535nm and 540/590nm for blue, green and red labels, respectively. This assay includes the blue fluorescence data.
Tox21 Assay Protocol Summary:
2,000 HEK293 cells in 5 uL of culture medium containing 10% dialyzed FBS per well were dispensed into black wall/clear bottom 1536-well plates using a Multidrop Combi Dispenser (Thermo Scientific). The assay plates were incubated for 4-5 hr at 37C to allow cell attachment to the well bottom, followed by the transfer of 23 nL compound or DMSO vehicle by a pintool work station (Kalypsys, San Diego, CA). After the assay plates were incubated overnight at 37C and 5% CO2, fluorescence intensities in the assay plates were measured by an Envision (PerkinElmer, Shelton, CT) plate reader using three labels for measuring blue, green and red fluorescence at […] 460, 535 and 590nm respectively.
% is set by controls: 0 for no effect and ±100 for the full control effect.

Which “fluorescence, % of triamterene” value does the source give for `CCCCCCCCc1ccc(S(=O)(=O)O)cc1` here?
Its value is -0.0213% (inactive).

With `CCCNC(C)C(=O)Nc1c(C)csc1C(=O)OC` (stereo not given) as the compound, how does the fluorescence, % of triamterene read?
Its fluorescence, % of triamterene is -0.0757% [at 18.6 µM] (inactive).

Which “fluorescence, % of triamterene” value does the source give for `CCCCCCCCCCCCCCCCOP(=O)([O-])OCC[N+](C)(C)C` here?
The value was 0.0132% [at 46 µM] (inactive).

Which “fluorescence, % of triamterene” value does the source give for `CCOc1ccc(NC(N)=O)cc1` here?
Its value is 0.0019% (inactive).

Which “fluorescence, % of triamterene” value does the source give for `CCOC(=O)[C@H](CCc1ccccc1)N[C@@H](C)C(=O)N1Cc2cc(OC)c(OC)cc2C[C@H]1C(=O)O` here?
The value was 0.0474% [at 46 µM] (inactive).

For `CC/C=C\CCOC(=O)CCCCC`, which “fluorescence, % of triamterene” value is on record?
Its value is -0.0024% (inactive).

With `CC(C)NC[C@@H](O)COc1cccc2ccccc12` as the compound, how does the “fluorescence, % of triamterene” value read?
The value was 0.0208% [at 46 µM] (inactive).

For `CCCCC(CC)COC(=O)COc1cc(Cl)c(Cl)cc1Cl` (stereo not given), which “fluorescence, % of triamterene” value is on record?
Its value is -0.0045% (inactive).

For `CN1[C@@H]2CC[C@H]1CC(OC(=O)c1c[nH]c3ccccc13)C2` (stereo not given in full), which “fluorescence, % of triamterene” value is on record?
The value was -0.294% [at 46 µM] (inactive).

For `c1ccc(CN(CC2=NCCN2)c2ccccc2)cc1`, which “fluorescence, % of triamterene” value is on record?
Its value is -0.0717% [at 46 µM] (inactive).

Which fluorescence, % of triamterene does the source give for `NC(Cc1ccc(F)cc1)C(=O)O` (stereo not given) here?
Its fluorescence, % of triamterene is -0.105% [at 3.72 µM] (inactive).

For `COc1cc(Cl)ccc1Cl`, which “fluorescence, % of triamterene” value is on record?
Its value is -0.0184% [at 95.7 µM] (inactive).

For `Cn1cnc2c(F)c(Nc3ccc(Br)cc3Cl)c(C(=O)NOCCO)cc21`, which “fluorescence, % of triamterene” value is on record?
The value was 0.0283% [at 46 µM] (inactive).

For `O=c1[nH]cnc2c1ncn2[C@@H]1O[C@H](CO)[C@@H](O)[C@H]1O`, which “fluorescence, % of triamterene” value is on record?
Its value is 0.0473% [at 46 µM] (inactive).

Which “fluorescence, % of triamterene” value does the source give for `O=C(CC(=O)C(F)(F)F)c1ccccc1` here?
Its value is -0.0274% [at 95.7 µM] (inactive).

With `Cc1ccsc1C(=CCCN1CCC[C@@H](C(=O)O)C1)c1sccc1C` as the compound, how does the “fluorescence, % of triamterene” value read?
Its value is 0.296% [at 46 µM] (inactive).

With `COc1ccccc1OCC(O)COC(N)=O` (stereo not given) as the compound, how does the fluorescence, % of triamterene read?
Its fluorescence, % of triamterene is 0.0837% [at 18.6 µM] (inactive).

With `C=CCc1cc(OC)c(O)c(C(=O)NCCO)c1` as the compound, how does the “fluorescence, % of triamterene” value read?
Its value is -0.0094% [at 46 µM] (inactive).

With `CC1=CC(=O)CC(C)(C)C1=O` as the compound, how does the “fluorescence, % of triamterene” value read?
The value was 0.0565% [at 95.7 µM] (inactive).

For `CCOC(=O)C(Br)c1ccccc1` (stereo not given), which “fluorescence, % of triamterene” value is on record?
Its value is -0.129% (inactive).

For `CO[Si](C)(C)OC`, which “fluorescence, % of triamterene” value is on record?
The value was 0.0068% (inactive).

With `CCCCCCCOC(=O)CCC` as the compound, how does the “fluorescence, % of triamterene” value read?
The value was -0.0094% (inactive).

For `CC[C@H]1CC[C@H](NCc2cc3c(cc2OC)[C@H]2C[C@H]2C(=O)N3C)[C@H](c2ccccc2)N1`, which “fluorescence, % of triamterene” value is on record?
The value was -0.184% (inactive).

Which “fluorescence, % of triamterene” value does the source give for `O=c1[nH]c(=O)n([C@H]2C[C@H](O)[C@@H](CO)O2)cc1C(F)(F)F` here?
The value was 0.076% [at 46 µM] (inactive).

For `CCN1CC(CCN2CCOCC2)C(c2ccccc2)(c2ccccc2)C1=O` (stereo not given), which “fluorescence, % of triamterene” value is on record?
The value was -0.189% [at 46 µM] (inactive).

With `CCOc1ccccc1N` as the compound, how does the “fluorescence, % of triamterene” value read?
The value was 0.103% (inactive).

Which outcome does the source give for `CC(C)(CO)[C@@H](O)C(=O)NCCC(=O)O` here?
The outcome was “inactive”.

Which fluorescence, % of triamterene does the source give for `COC(=O)c1ccc2cc(C(=O)OC)ccc2c1` here?
Its fluorescence, % of triamterene is -0.0093% [at 18.6 µM] (inactive).

For `FC(F)(F)C(F)(F)C(F)(F)C(F)(F)C(F)(F)C(F)(F)C(F)(F)C(F)(F)Br`, which “fluorescence, % of triamterene” value is on record?
The value was 0.0192% [at 46 µM] (inactive).

Which “fluorescence, % of triamterene” value does the source give for `CN(C)CC[C@@H](c1ccc(Cl)cc1)c1ccccn1` here?
The value was -0.136% [at 46 µM] (inactive).

With `ClC(Cl)Cl` as the compound, how does the outcome read?
Its outcome is “inactive”.

For `O=C1C=CC(=O)O1`, which “fluorescence, % of triamterene” value is on record?
Its value is 0.007% [at 95.7 µM] (inactive).

Which outcome does the source give for `COc1ccc(S(=O)(=O)Nc2nnc(CC(C)C)s2)cc1` here?
Its outcome is “inactive”.

For `Oc1ccccc1F`, which “fluorescence, % of triamterene” value is on record?
Its value is 0.218% (inactive).

Which “fluorescence, % of triamterene” value does the source give for `CCN(CC)CCOc1ccc(Cc2ccccc2)cc1` here?
The value was 0.0246% [at 46 µM] (inactive).

With `CC(C)Nc1nc(N)nc(Cl)n1` as the compound, how does the “fluorescence, % of triamterene” value read?
Its value is 0.107% (inactive).

For `O=C(O)c1cccc(Cl)c1Cl`, which “fluorescence, % of triamterene” value is on record?
Its value is -0.181% (inactive).

Which “fluorescence, % of triamterene” value does the source give for `Nc1ccc2ccccc2c1S(=O)(=O)O` here?
The value was 0.0543% [at 95.7 µM] (inactive).

For `CC(C)OC(C)C`, which “fluorescence, % of triamterene” value is on record?
The value was 0.0485% [at 95.7 µM] (inactive).

Which “fluorescence, % of triamterene” value does the source give for `CCOC(=O)COc1ccc2c(c1)CC(NCC(O)c1cccc(Cl)c1)CC2` (stereo not given) here?
The value was -0.0186% (inactive).
